Out of some 340,000 compounds screened, about 730 (0.21%) were called active.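 Rule for the calls: active = inhibition above the mean over all tested compounds plus 3 SD (cut at about 21% in these data); inactive = the rest.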 The sample as a whole holds a higher share of actives than the screen did.
Molecular target: Toll-like receptor 9 (Homo sapiens) + Myeloid differentiation primary response protein MyD88 (Homo sapiens) (UniProt Q9NR96+Q99836)
Experiment: inhibitors of TLR9-MyD88 association in cells, primary screen, cell-based, CHO, BLA complementation, fluorescence (AID 504734);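 note: 0% = DMSO only wells and 100% = clavulanate BLA inhibitor control wells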
Conditions: CHO BLA complementation TLR9-MyD88, CCF4 FRET ratio; at 4.98 µM; stronger effect = higher value

Sequence of Toll-like receptor 9 (Homo sapiens) + Myeloid differentiation primary response protein MyD88 (Homo sapiens) (Q99836 whole entry, looked up): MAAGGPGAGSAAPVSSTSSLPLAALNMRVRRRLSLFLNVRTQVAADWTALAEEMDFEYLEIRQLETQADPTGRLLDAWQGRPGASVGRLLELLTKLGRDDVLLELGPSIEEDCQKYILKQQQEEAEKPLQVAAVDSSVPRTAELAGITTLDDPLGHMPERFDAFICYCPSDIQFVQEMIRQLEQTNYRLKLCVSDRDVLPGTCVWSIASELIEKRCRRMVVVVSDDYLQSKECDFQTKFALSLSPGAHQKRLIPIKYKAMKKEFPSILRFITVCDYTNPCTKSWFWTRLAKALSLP
Sequence of Toll-like receptor 9 (Homo sapiens) + Myeloid differentiation primary response protein MyD88 (Homo sapiens) (Q9NR96 whole entry, looked up): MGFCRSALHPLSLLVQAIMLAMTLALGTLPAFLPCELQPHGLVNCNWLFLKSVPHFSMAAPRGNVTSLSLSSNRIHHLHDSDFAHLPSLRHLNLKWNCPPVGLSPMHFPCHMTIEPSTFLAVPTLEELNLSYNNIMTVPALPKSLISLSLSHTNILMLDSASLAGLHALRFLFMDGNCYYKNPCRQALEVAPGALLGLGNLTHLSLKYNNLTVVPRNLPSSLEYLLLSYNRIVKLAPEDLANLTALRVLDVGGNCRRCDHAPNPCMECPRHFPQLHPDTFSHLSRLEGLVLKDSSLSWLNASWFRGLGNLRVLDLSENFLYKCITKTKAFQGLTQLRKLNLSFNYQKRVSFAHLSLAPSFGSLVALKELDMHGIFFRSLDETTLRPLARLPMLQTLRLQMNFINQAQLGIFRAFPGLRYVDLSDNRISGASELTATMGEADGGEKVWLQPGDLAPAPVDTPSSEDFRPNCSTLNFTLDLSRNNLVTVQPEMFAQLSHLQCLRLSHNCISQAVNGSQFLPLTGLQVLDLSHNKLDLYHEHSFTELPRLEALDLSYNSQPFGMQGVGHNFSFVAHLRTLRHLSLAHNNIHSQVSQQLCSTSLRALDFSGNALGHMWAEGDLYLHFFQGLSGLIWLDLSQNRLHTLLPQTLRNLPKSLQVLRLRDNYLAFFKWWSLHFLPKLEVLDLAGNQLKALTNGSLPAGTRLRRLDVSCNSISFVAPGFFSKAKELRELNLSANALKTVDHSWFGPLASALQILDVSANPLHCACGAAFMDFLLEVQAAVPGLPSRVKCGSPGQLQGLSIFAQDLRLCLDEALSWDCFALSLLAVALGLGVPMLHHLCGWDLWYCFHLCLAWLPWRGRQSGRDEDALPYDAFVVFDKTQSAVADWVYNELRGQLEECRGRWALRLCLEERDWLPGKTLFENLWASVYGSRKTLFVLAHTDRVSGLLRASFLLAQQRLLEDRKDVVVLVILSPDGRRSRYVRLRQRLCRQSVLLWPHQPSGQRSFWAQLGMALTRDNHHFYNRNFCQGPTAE

Compound	inhibition
CCOc1ccc(/C=C(/C#N)c2nnc(N3CCOCC3)n2-c2ccccc2)cc1OC	3.43% (inactive)
O=[N+]([O-])c1c(NCCO)cc(Sc2nc3ccccc3s2)c2nonc12	43.3% (active)
CC1(C)OC(=O)C2=C(CC(c3ccccc3)OC2CCc2ccccc2)O1 (stereo not given)	-19.4% (inactive)
CCc1ccccc1NC(=O)CN1CCN(C(=O)c2cc(C3CC3)nn2-c2ccccc2)CC1	-43.9% (inactive)
Cc1ccn(CC(=O)NC2CCCN(Cc3ccccc3F)C2)n1 (stereo not given)	9% (inactive)
Cc1ccccc1OCCOc1ccc([N+](=O)[O-])cc1/C=N/n1cnnc1	-3.95% (inactive)
Cc1ccc(-c2ccc(CN3C(C(C)C)C(=O)N(Cc4cn(CCC5OCCCO5)nn4)CCS3(=O)=O)cc2)cc1 (stereo not given)	-5.52% (inactive)
CCN(C(=O)Nc1cccc2ccccc12)c1ccccc1	-15.1% (inactive)
Nc1cccc2c1C(=O)N(Cc1nnc(-c3ccccc3Br)o1)C2=O	21.2% (active)
C[C@H]1CN([C@@H](C)CO)C(=O)CCCn2nncc2CO[C@@H]1CN(C)Cc1ccc(Oc2ccccc2)cc1	0.54% (inactive)
Nc1cc(C(=O)N2CCN(c3ccccc3Cl)CC2)ccc1N1CC2CC(C1)c1cccc(=O)n1C2 (stereo not given)	-8.79% (inactive)
CC1(C)CC(=O)NC=C(c2ccccc2)C1	-4.24% (inactive)
COc1ccc(S(=O)(=O)N(C)C[C@H]2OCc3cnnn3CCCC(=O)N([C@H](C)CO)C[C@H]2C)cc1	-12.9% (inactive)
COc1ccc(-c2nn(-c3ccccc3)cc2C(=O)Nc2nccs2)cc1OC	7.8% (inactive)
CC1CN(Cc2ccccc2)C(=S)NC1=O (stereo not given)	-6.13% (inactive)
CN(O)C(=S)c1ccccc1	21.8% (active)
CCN(Cc1ccncc1)C(=S)Nc1ccccc1C	3.02% (inactive)
O=C1NC(Cc2ccccc2)c2nc3ccc(Br)cc3c(=O)n2-c2cc3ccccc3cc21 (stereo not given)	4.34% (inactive)
CC1(C)CC(=O)C(C2c3ccccc3S(=O)(=O)c3ccccc32)C(=O)C1	22.1% (active)
O=C(COC(=O)c1cncc(Br)c1)Nc1ccc(S(=O)(=O)N2CCOCC2)cc1	-5.67% (inactive)
CCCCCCNC(=O)O[C@]12C[C@@H](C(=O)OC)[C@@H](C(=O)OC)C[C@@]1(O)CN(S(=O)(=O)c1ccc(C)cc1)C2	-7.21% (inactive)
O=C(CCN1C(=O)c2ccccc2C1=O)NNC(=O)c1ccc(Cl)cc1Cl	29.1% (active)
O=C(COC(=O)/C=C/c1ccc(Cl)cc1)NC1CCS(=O)(=O)C1 (stereo not given)	-13.5% (inactive)

Compound	inhibition
CCOc1cc(/C=N/NC(=O)c2c(C)nc3ccc(Cl)cn23)ccc1O	-2.46% (inactive)
COc1ccc(-c2nc3cnccn3c2NC(C)(C)CC(C)(C)C)cc1O	-0.94% (inactive)
CC1(C)CC(=O)C(CC(=O)N2CCC(Cc3ccccc3)CC2)C(=O)C1	-5.62% (inactive)
CN1OC[C@@H]2CN[C@H](c3ccc(-c4ccccc4)cc3)C[C@@H]21	8.78% (inactive)
COc1ccc(CN2C[C@H]3CON(C)[C@H]3C[C@H]2c2ccc(-c3cccc(F)c3)cc2)cc1	4.13% (inactive)
NS(=O)(=O)c1ccc(CNC(=O)c2cc(S(=O)(=O)N3CCOCC3)ccc2N2CCCC2)cc1	-5.7% (inactive)
CN1OC[C@@H]2CN(S(=O)(=O)c3cccc(C(F)(F)F)c3)[C@H](c3ccc(-c4cc5ccccc5o4)cc3)C[C@@H]21	-0.31% (inactive)
Cc1noc(C)c1NC(=O)N(C)C[C@@H]1Oc2cc(Br)ccc2S(=O)(=O)N([C@@H](C)CO)C[C@H]1C	6.19% (inactive)
O=C(C[C@H]1C[C@H]2c3cc(NS(=O)(=O)c4ccc(F)cc4)ccc3O[C@H]2[C@H](CO)O1)NCc1cc(F)ccc1F	-5.81% (inactive)
CC(=O)c1ccccc1NC(=O)COC(=O)C1COc2ccccc2O1 (stereo not given)	2.77% (inactive)
CCCCCCN1C[C@H](O)[C@@H](n2cc(C3CC3)nn2)C[C@@H]1c1ccc(Cl)cc1	2.49% (inactive)
CSc1nnc(NC(=O)c2nc(S(=O)(=O)Cc3ccc(C)cc3)ncc2Cl)s1	4.24% (inactive)
C[C@@H]1CN([C@@H](C)CO)C(=O)c2c(c3ccccc3n2C)-c2ccccc2CO[C@H]1CN(C)C(=O)C1CC1	-4% (inactive)
CC1C(=O)N(Cc2cn(Cc3ccco3)nn2)CCS(=O)(=O)N1Cc1ccc(-c2cccc(CO)c2)cc1 (stereo not given)	-1.07% (inactive)
CC1(c2cccc(Br)c2)NC(=O)N(CC(=O)NCCC2=CCCCC2)C1=O (stereo not given)	3.69% (inactive)
COc1ccc(-c2nc3cc(C)ccn3c2NC2CCCCC2)cc1SC1CCCCC1	-0.33% (inactive)
Clc1ccc2c(c1)C1=C(C(c3ccncc3)O2)C(c2ccc(Br)cc2)n2ncnc2N1 (stereo not given)	-8.31% (inactive)
COc1ccc(NC(=O)/C(Cl)=C(/Cl)S(=O)Cc2ccc(C)cc2)cn1 (stereo not given)	36.2% (active)
CCC1NC(=O)c2cccnc2-n2c1nc1ccc(C)cc1c2=O (stereo not given)	8.64% (inactive)
O=C1CCC(=O)N1CCC(=O)N(C(=O)NC1CCCCC1)C1CCCCC1	4% (inactive)
COc1ccc([C@H]2N[C@]3(CCCN(CC4CCCCC4)C3=O)[C@H]3C(=O)N(C)C(=O)[C@@H]23)cc1	1.4% (inactive)
O=C(Nc1ccccc1Cl)/C(Cl)=C(\Cl)S(=O)c1ccccc1 (stereo not given)	23.8% (active)
